Data on eight compounds can be found in PubChem BioAssay (Tox21).

Inconclusive results are not listed. Calls of active or inactive are those of the source. Unless noted, calls follow the shape of the dose curve; as a rule, active = well fitted curve in the direction sought with a large enough effect in the repeat runs; inconclusive = weak or mixed curves; inactive = no such curve, though single readings can be large; an effect the other way counts as inactive or inconclusive.

The target in assay [1] is Peroxisome proliferator-activated receptor delta (Homo sapiens) (UniProt Q03181). Briefly: qHTS assay to identify small molecule agonists of the peroxisome proliferator-activated receptor delta (PPARd) signaling pathway (AID 743212; calls by dose curve). In a few lines:
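Quantitative high-throughput agonist screen in a HEK293H beta-lactamase reporter line under UAS control. Compounds in DMSO, at 37 C. Fluorescence read after 2 h with FRET substrate at room temperature.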

Assay [2] in a line: qHTS assay to identify small molecule antagonists of the peroxisome proliferator-activated receptor delta (PPARd) signaling pathway - cell viability counter screen (AID 743213). Also: nearly all actives have a fitted effect of over 50% in size. Put shortly: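 Viability counter-screen, qHTS format: PPARd-bla HEK293H, L165041 300 nM final, 17 h compound exposure at 37 C, CellTiter-Glo luminescence after 30 min RT.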
The nature of assay [3]: qHTS assay to identify small molecule agonists of the farnesoid-X-receptor (FXR) signaling pathway - cell viability counter screen (AID 743218). Also: nearly all actives have a fitted effect of over 45% in size. In a few lines: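 FXR-UAS-bla HEK 293T cells exposed to compounds for 16 h at 37C. Cytotoxicity read in the same wells by CellTiter-Glo luminescence after 30 min at room temperature, following the beta-lactamase FRET read.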
For orientation: qHTS replaces the single test concentration by a dilution series.

Assay [4] is described as follows: qHTS assay to identify small molecule antagonists of the farnesoid-X-receptor (FXR) signaling pathway - cell viability counter screen (AID 743221; active = well fitted cell-killing curve with a large enough effect in the repeat runs, not every such curve was filed as active; also: nearly all actives have a fitted effect of over 50% in size). In a few lines: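 Cytotoxicity is taken from ATP luminescence (CellTiter-Glo, 30 min, room temperature) in FXR-bla HEK 293T cells previously incubated 16 h at 37 C with compound and chenodeoxycholic acid at 50 uM final.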

Assay [5] addresses Vitamin D3 receptor (Homo sapiens) (UniProt P11473). Briefly: qHTS assay to identify small molecule agonists of the vitamin D receptor (VDR) signaling pathway (AID 743222; calls by dose curve). In a few lines: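 VDR-bla cells plated 4 h at 37 C, then exposed to compounds for 16 h at 37 C. Beta-lactamase reporter activity measured by fluorescence after 2 h room-temperature loading with LiveBLAzer B/G FRET substrate.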

Assay [6] has the same target. Nature of the assay: qHTS assay to identify small molecule antagonists of the vitamin D receptor (VDR) signaling pathway (AID 743223; active = well fitted inhibition curve with a large enough effect in the signal ratio in the repeat runs, not every such curve was filed as active; the % refers to the signal ratio). Put shortly: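 Quantitative HTS in VDR-bla reporter cells stimulated with 1alpha,25-dihydroxyvitamin D3, 3 nM final. Compound exposure 16 h, 37C, 5% CO2. Read-out: beta-lactamase FRET substrate fluorescence, 2 h RT.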
The nature of assay [7]: qHTS assay to identify small molecule agonists of the vitamin D receptor (VDR) signaling pathway - cell viability counter screen (AID 743224). Also: series mostly up to about 63 µM; nearly all actives have a fitted effect of over 50% in size. Put shortly: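 VDR-bla cells, 4 h after plating, exposed to compounds for 16 h at 37C; viability then read in the same wells as CellTiter-Glo luminescence after 30 min at room temperature, following the bla FRET read.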
Assay [8] in a line: qHTS assay to identify small molecule agonists of the NFkB signaling pathway - cell viability counter screen (AID 1159515; calls by dose curve; also: series mostly up to about 61 µM; nearly all actives have a fitted effect of over 55% in size). Put shortly:
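NFkB-bla ME-180 cells, 2,000/well, plated overnight at 37 C; compound added for 5 hr at 37 C. Viability read in the same wells as the bla reporter, by CellTiter-Glo luminescence after 30 min at room temperature.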

Assay [9] can be described thus: qHTS assay to identify small molecule agonists of the endoplasmic reticulum stress response signaling pathway (AID 1159516; active = well fitted activation curve with a large enough effect in the signal ratio in the repeat runs, not every such curve was filed as active; the % refers to the signal ratio; also: potency is read from the fitted curve at half-maximal effect). In a few lines: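 CellSensor ESRE-bla HeLa cells, 1,500 per well, plated overnight, then exposed to compounds for 5 hr at 37 C. Beta-lactamase reporter read with LiveBLAzer B/G FRET substrate after 2 hr at room temperature, 405 nm excitation, 460 and 530 nm emission.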

Assay [10] in a line: qHTS assay to identify small molecule agonists of the endoplasmic reticulum stress response signaling pathway - cell viability counter screen (AID 1159517; calls by dose curve;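 also: HeLa cells carrying an ER stress response element beta-lactamase reporter; series mostly up to about 61 µM; nearly all actives have a fitted effect of over 50% in size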). In a few lines:
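Counter-screen wells were identical to the reporter wells. Cells were plated at 1,500 per well and dosed for 5 hr, then read for luminescence 30 min after CellTiter-Glo addition.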

Assay [11] can be described thus: qHTS assay to identify small molecule antagonists of the retinoid-related orphan receptor gamma (ROR-gamma) signaling pathway - cell viability counter screen (AID 1159520). Also: nearly all actives have a fitted effect of over 50% in size. Also: potency is read from the fitted curve at half-maximal effect. Put shortly:
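Tet-on ROR gamma CHO cells were given compounds for 2 hr, then doxycycline hyclate at 1 uM final, and incubated 16 hr at 37 C. Viability was measured as ATP content by CellTiter-Glo luminescence.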

Assay [12] addresses Nuclear receptor ROR-gamma (Homo sapiens) (UniProt P51449). Briefly: qHTS assay to identify small molecule antagonists of the retinoid-related orphan receptor gamma (ROR-gamma) signaling pathway (AID 1159521; also: nearly all actives have a fitted effect of over 50% in size; also: potency is read from the fitted curve at half-maximal effect). In a few lines:
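Inducible-expression reporter assay: doxycycline (1 uM final) switched on RORγ in CHO cells bearing a ROR response element-luciferase construct, with test compounds present from 2 h beforehand. Decreased luminescence after 16 h defined antagonist activity.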

Assay [13] is described as follows: qHTS assay to identify small molecule agonists of the AP-1 signaling pathway - cell viability counter screen (AID 1159525; calls by dose curve; also: nearly all actives have a fitted effect of over 55% in size). In a few lines:
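AP-1-bla ME-180 cells in Opti-MEM with 0.5% dialyzed FBS, compound exposure 5 h at 37 C in 15-point titration. Viability read in the same wells as ATP content by CellTiter-Glo luminescence, normalised to tetra-n-octylammonium bromide and DMSO controls.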

The nature of assay [14]: qHTS assay to identify small molecule agonists of the AP-1 signaling pathway (AID 1159526; calls by dose curve; also: potency is read from the fitted curve at half-maximal effect).
Assay [15] in a line: qHTS assay to identify small molecule agonists of the peroxisome proliferator-activated receptor delta (PPARd) signaling pathway - cell viability counter screen (AID 743211). Also: nearly all actives have a fitted effect of over 55% in size. In a few lines:
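Tox21 library compounds, delivered in DMSO, were incubated 17 h with PPARd-bla HEK293H cells; cytotoxicity was taken from CellTiter-Glo luminescence read 30 min after reagent addition.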

In assay [16] the target is Bile acid receptor (Homo sapiens) (UniProt Q96RI1). Nature of the assay: qHTS assay to identify small molecule antagonists of the farnesoid-X-receptor (FXR) signaling pathway (AID 743217; active = well fitted inhibition curve with a large enough effect in the signal ratio in the repeat runs, not every such curve was filed as active; the % refers to the signal ratio). In a few lines: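 FXR-UAS-bla HEK 293T cells (beta-lactamase reporter) given compound plus chenodeoxycholic acid (50 uM final), 16 h at 37C. LiveBLAzer B/G FRET substrate added for 2 h at room temperature; fluorescence read.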

The target is the same in assay [17]. Nature of the assay: qHTS assay to identify small molecule agonists of the farnesoid-X-receptor (FXR) signaling pathway (AID 743220; active = well fitted activation curve with a large enough effect in the signal ratio in the repeat runs, not every such curve was filed as active; the % refers to the signal ratio). Put shortly:
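Beta-lactamase reporter under UAS control in GeneBLAzer FXR HEK 293T cells (5000/well) measured with LiveBLAzer FRET substrate after 2 h at room temperature. Compound exposure lasted 16 h at 37C.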

The target in assay [18] is Retinoic acid receptor RXR-alpha (Homo sapiens) (UniProt P19793). Briefly: qHTS assay to identify small molecule agonists of the RXR signaling pathway (AID 1159527; calls by dose curve; also: nearly all actives have a fitted effect of over 35% in size). In a few lines:
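Compounds in DMSO were added to RXR-alpha-UAS-bla HEK 293T cells kept in 2% charcoal-stripped serum, and incubated 16 hr at 37 C with 5% CO2. Reporter signal came from a 2 hr B/G FRET substrate step.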

Assay [19] deals with Peroxisome proliferator-activated receptor delta (Homo sapiens) (UniProt Q03181). Briefly: qHTS assay to identify small molecule antagonists of the peroxisome proliferator-activated receptor delta (PPARd) signaling pathway (AID 743215; active = well fitted inhibition curve with a large enough effect in the signal ratio in the repeat runs, not every such curve was filed as active; the % refers to the signal ratio;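 also: cells stimulated with agonist L165041 at 300 nM final during compound exposure; series mostly up to about 62 µM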). In a few lines: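 PPARd-bla HEK293H cells (UAS-bla reporter) preincubated 5 h, then given compound plus 300 nM final L165041 agonist for 17 h at 37 C. Beta-lactamase activity read by LiveBLAzer B/G FRET substrate fluorescence after 2 h at room temperature.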

A short description of assay [20]: qHTS assay to identify small molecule antagonists of the vitamin D receptor (VDR) signaling pathway - cell viability counter screen (AID 743225). Also: nearly all actives have a fitted effect of over 50% in size. Put shortly: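 Same-well multiplex: following 16 h treatment of HEK 293T cells carrying a UAS-driven beta-lactamase reporter with compound and agonist (3 nM final), and a 2 h FRET substrate step, CellTiter-Glo was added and luminescence read after 30 min.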

Peroxisome proliferator-activated receptor delta (Homo sapiens), sequence (Q03181 whole entry, looked up): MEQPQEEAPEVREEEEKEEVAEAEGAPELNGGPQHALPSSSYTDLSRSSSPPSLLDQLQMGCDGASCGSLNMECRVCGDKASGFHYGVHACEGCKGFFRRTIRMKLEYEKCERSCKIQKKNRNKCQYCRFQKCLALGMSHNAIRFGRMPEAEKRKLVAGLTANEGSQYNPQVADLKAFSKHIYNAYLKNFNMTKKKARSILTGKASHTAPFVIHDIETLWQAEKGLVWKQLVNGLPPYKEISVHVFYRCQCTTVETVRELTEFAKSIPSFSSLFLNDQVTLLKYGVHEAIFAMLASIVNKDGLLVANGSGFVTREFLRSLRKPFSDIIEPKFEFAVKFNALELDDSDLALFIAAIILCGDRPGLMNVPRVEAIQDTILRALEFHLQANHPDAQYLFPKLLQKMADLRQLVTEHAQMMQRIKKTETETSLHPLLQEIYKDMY
Retinoic acid receptor RXR-alpha (Homo sapiens), sequence (P19793 whole entry, looked up): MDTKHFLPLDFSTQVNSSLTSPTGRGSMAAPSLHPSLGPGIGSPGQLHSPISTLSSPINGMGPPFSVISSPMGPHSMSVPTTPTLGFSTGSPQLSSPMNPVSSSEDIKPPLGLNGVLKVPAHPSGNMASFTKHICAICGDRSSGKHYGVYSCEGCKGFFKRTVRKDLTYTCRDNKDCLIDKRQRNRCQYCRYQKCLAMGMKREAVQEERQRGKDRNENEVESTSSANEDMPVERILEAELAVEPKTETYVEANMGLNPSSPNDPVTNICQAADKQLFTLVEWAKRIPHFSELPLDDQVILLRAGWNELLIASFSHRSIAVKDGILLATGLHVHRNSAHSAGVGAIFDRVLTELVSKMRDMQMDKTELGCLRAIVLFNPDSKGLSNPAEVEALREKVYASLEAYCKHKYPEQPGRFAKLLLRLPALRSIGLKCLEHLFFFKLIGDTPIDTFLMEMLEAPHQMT
Vitamin D3 receptor (Homo sapiens), sequence (P11473 whole entry, looked up): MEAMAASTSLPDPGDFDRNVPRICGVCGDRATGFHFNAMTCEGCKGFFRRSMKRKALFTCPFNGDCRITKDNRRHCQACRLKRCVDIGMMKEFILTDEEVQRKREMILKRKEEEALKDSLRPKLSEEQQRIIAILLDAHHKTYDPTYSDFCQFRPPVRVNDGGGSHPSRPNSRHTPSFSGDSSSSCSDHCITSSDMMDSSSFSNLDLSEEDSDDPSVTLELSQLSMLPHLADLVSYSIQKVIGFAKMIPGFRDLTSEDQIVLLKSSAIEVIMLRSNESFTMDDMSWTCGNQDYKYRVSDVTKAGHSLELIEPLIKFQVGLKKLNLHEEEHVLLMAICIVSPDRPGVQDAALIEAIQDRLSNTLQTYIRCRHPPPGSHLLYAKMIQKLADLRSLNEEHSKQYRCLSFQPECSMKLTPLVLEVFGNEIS
Bile acid receptor (Homo sapiens), sequence (Q96RI1 whole entry, looked up): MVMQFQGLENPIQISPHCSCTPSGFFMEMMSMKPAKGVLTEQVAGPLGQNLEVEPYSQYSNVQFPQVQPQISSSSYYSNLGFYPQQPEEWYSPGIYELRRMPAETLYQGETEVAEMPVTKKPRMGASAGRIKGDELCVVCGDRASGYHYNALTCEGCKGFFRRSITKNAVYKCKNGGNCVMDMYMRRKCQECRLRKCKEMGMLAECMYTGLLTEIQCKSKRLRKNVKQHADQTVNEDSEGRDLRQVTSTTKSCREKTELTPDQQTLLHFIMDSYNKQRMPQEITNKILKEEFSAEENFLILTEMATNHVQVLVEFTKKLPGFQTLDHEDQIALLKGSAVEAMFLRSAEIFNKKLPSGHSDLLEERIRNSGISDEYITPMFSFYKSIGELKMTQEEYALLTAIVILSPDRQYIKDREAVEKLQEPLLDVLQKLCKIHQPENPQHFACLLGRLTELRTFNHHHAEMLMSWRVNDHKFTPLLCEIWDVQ

`CC(C)(C)c1cc(O)c(C(C)(C)C)cc1O`: the result in assay [1], in [5] and in assay [10] was inactive. Also, the Potency entry in assay [2], in assay [3], in [4], in [6], in assay [7] and in assay [8] was “inactive” in each case. The Potency entry in assay [13] and in assay [14] was “inactive” in each case. Also, the Potency is 5.49 µM (active) in assay [9], 48.6 µM (active) in assay [11] and 15.4 µM (active) in assay [12].

`O=C(CC(=O)c1ccccc1)c1ccccc1`: the Potency result in [15], in [2], in assay [3], in [4], in assay [6] and in assay [8] was “inactive” each time. In addition, the Potency entry in assay [9], in assay [11], in [12] and in assay [13] was “inactive” each time. The outcome in assay [1], in [16], in assay [17], in [5] and in assay [10] was inactive.

Take `CN1CCC[C@@H]1c1cccnc1`: the Potency entry in [15], in assay [2], in [3], in assay [4], in assay [6] and in assay [7] was “inactive” each time. Further, the Potency result in [8], in [9], in [11], in assay [12], in assay [13] and in assay [18] was “inactive” in each case. The compound was called inactive in [5] and in assay [10].

Consider `CC1CCc2cc(F)cc3c(=O)c(C(=O)O)cn1c23` (stereo not drawn), for which the Potency result in assay [15], in [2], in assay [3], in [4], in assay [7] and in [8] was “inactive” throughout. Further, the Potency entry in assay [9], in [11], in [12] and in assay [13] was “inactive” each time. The outcome in assay [1], in [17] and in [10] was inactive.

As to `CC[C@]12CCCN3CCc4c(n(c5ccccc45)C(=O)C1)[C@@H]32`, the Potency entry in assay [15], in [2], in [3], in assay [4], in assay [7] and in assay [20] was “inactive” throughout. Moreover, the Potency entry in [8], in [9], in [11], in assay [12], in assay [13] and in [18] was “inactive” each time. Further, the call in [1], in assay [19] and in assay [10] was inactive.

For `CCCCc1cc2ccccc2c(OCCN(C)C)n1`, the outcome in [1], in assay [19], in [17], in assay [5] and in assay [10] was inactive. The Potency result in [2], in assay [3], in [4], in assay [6], in assay [7] and in assay [20] was “inactive” in each case. Further, the Potency entry in assay [8], in assay [9], in assay [11], in assay [12], in assay [13] and in [18] was “inactive” in each case.

On to `CNCC[C@@H](Oc1ccccc1C)c1ccccc1`, for which the Potency entry in assay [2], in assay [3], in assay [4], in assay [6], in assay [8] and in assay [9] was “inactive” in each case. Besides, the Potency result in [11], in assay [12] and in assay [13] was “inactive” throughout. For the same compound, the outcome in [19], in [5] and in assay [10] was inactive. The Potency in assay [14] was 21.3 µM (active).

For the compound `CCN(CC)CCNC(C(=O)OCCC(C)C)c1ccccc1` (stereo not drawn), the Potency result in assay [15], in assay [2], in assay [3], in assay [4], in assay [6] and in [7] was “inactive” throughout. Besides, the Potency result in assay [20], in assay [8], in assay [9], in [11], in assay [12] and in [13] was “inactive” in each case. Besides, in assay [18], the Potency result is “inactive”. For the same compound, the compound was called inactive in assay [1], in [19], in [5] and in assay [10].
